# ± gives the standard deviation of the averaged measurements.
# Tests used:
# [1] = system: DLD1; assay: cell viability (CellTiter-Glo) relative to plate median (fraction of plate median); higher = more viable cells; conditions: 10 µM, treatment time 24 h
# How it was run: (§1)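 Each value averages two independent replicates in which the well signal was normalised to the plate median (webcellHTS2, additive, without log transformation). The signal was firefly luciferase or CellTiterGlo luminescence, read on parallel plates with a Tecan F500. The cells were colorectal cancer lines with stable lentiviral TCF/Wnt firefly luciferase reporters in 384-well plates, dosed 24 h after seeding with kinase inhibitor library compounds at a final 10 µM for 24 h.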
# [2] = system: HCT116; assay: as above; conditions: 10 µM; treatment time 24 h; reporter: TCF4/Wnt
# How it was run: as §1
# [3] = system: SW480; assay: as above; conditions: 10 µM; treatment time 24 h; reporter: 7TFP
# How it was run: as §1
# [4] = system: DLD1; assay: TCF/Wnt firefly luciferase reporter signal relative to plate median (fraction of plate median); higher = higher Wnt reporter signal; conditions: 10 µM, treatment time 24 h
# How it was run: as §1
# [5] = system: HCT116; assay: as above; conditions: 10 µM; treatment time 24 h; reporter: TCF4/Wnt
# How it was run: as §1
# [6] = system: SW480; assay: as above; conditions: 10 µM; treatment time 24 h; reporter: 7TFP
# How it was run: as §1
SMILES,cell viability ([1]; reporter: 7TFP),cell viability ([1]; reporter: TCF4/Wnt),cell viability [2],cell viability [3],TCF/Wnt firefly luciferase reporter signal ([4]; reporter: 7TFP),TCF/Wnt firefly luciferase reporter signal ([4]; reporter: TCF4/Wnt),TCF/Wnt firefly luciferase reporter signal [5],TCF/Wnt firefly luciferase reporter signal [6]
Cn1cnc(N)c2ncnc1-2 [3-Methyladenine],1.07 ± 0.078,1.11 ± 0.12,1.13 ± 0.014,0.867 ± 0.1,1.17 ± 0.13,1.12 ± 0.11,1.03 ± 0.066,0.733 ± 0.24
Nc1nc(Nc2ccc(S(N)(=O)=O)cc2)nn1C(=O)c1c(F)cccc1F,1.01 ± 0.14,1.05 ± 0.076,0.71 ± 0.11,1.24 ± 0.071,0.811 ± 0.057,1.59 ± 0.69,0.284 ± 0.018,1.09 ± 0.13
FC(F)c1nc2ccccc2n1-c1nc(N2CCOCC2)nc(N2CCOCC2)n1,0.82 ± 0.08,0.835 ± 0.016,0.829 ± 0.042,1.065 ± 0.0071,0.673 ± 0.019,0.891 ± 0.11,1.01 ± 0.061,1.03 ± 0.17
CCS(=O)(=O)N1CC(CC#N)(n2cc(-c3ncnc4[nH]ccc34)cn2)C1,1.025 ± 0.0071,1.02 ± 0.021,1.22 ± 0.092,0.943 ± 0.0014,1.09 ± 0.16,0.764 ± 0.18,0.974 ± 0.11,0.985 ± 0.021
O=C(Nc1c[nH]nc1-c1nc2ccc(CN3CCOCC3)cc2[nH]1)NC1CC1,0.842 ± 0.038,0.817 ± 0.022,0.566 ± 0.1,1.02 ± 0.14,0.865 ± 0.018,1.575 ± 0.0071,0.189 ± 0.0099,0.84 ± 0.052
O=C(NCc1ccccc1)c1csc(Nc2ccncn2)n1 [Thiazovivin],1.14 ± 0.085,1.13 ± 0.071,1.16 ± 0.021,1.145 ± 0.0071,1.13,0.78 ± 0.18,1.78 ± 0.028,1.205 ± 0.0071
Oc1ccc(-c2nc(-c3ccc(F)cc3)c(-c3ccncc3)[nH]2)cc1,1.08 ± 0.064,1.04 ± 0.014,1.14 ± 0.021,0.916 ± 0.013,0.747 ± 0.27,0.85 ± 0.04,1.05 ± 0.035,0.792 ± 0.15
Cn1cc(-c2ccc3nnc(Sc4ccc5ncccc5c4)n3n2)cn1,0.983 ± 0.016,0.9215 ± 0.0078,1.07 ± 0.05,0.862 ± 0.014,1.12 ± 0.16,1.19 ± 0.042,1.41 ± 0.17,1.02 ± 0.052
C=CC(=O)Nc1ccc2ncnc(Nc3ccc(OCc4cccc(F)c4)c(Cl)c3)c2c1,1.02 ± 0.03,1.06 ± 0.085,0.998 ± 0.017,1 ± 0.07,0.691 ± 0.0099,0.879 ± 0.2,0.686 ± 0.33,1.09 ± 0.11
CC1(COc2ccc3c(c2)ncn3-c2ccc3cccc(N4CCC(N)CC4)c3n2)COC1,0.975 ± 0.02,1.14 ± 0.11,0.536 ± 0.13,1.02 ± 0.014,1.48 ± 0.25,1.73 ± 0.064,0.288 ± 0.11,1.64 ± 0.014
CCc1cc2c(cc1N1CCC(N3CCOCC3)CC1)C(C)(C)c1[nH]c3cc(C#N)ccc3c1C2=O,1.05 ± 0.071,0.995 ± 0.064,1.18 ± 0.26,0.853 ± 0.033,1.08 ± 0.078,1.05 ± 0.12,1.01 ± 0.17,0.638 ± 0.31

# — the supplement of paper PMC6522484
